What all share (assay): protein domain microarray probed with biotinylated miRNA; Domain array: 20 mM Tris-HCl pH 7.4, 200 mM KCl, 0.2 mM EDTA, 0.05% NP40, 2 ug/ul heparin, overnight 4 C. ORF array: PBS pH 7.0 with RNase inhibitor, 100 ng RNA; high values mean tight binding
Holding throughout (conditions): ssRNA

For one assay, the target named is T1, ADARB2(2) (Homo sapiens, UniProt Q9NS39).
T1 sequence: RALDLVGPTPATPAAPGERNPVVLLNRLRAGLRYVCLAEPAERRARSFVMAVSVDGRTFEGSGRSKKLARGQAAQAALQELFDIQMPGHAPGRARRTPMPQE

The target in a further assay is FBP3(1-4) (Homo sapiens, UniProt Q96I24).
Chain of FBP3(1-4) (Q96I24 57-441): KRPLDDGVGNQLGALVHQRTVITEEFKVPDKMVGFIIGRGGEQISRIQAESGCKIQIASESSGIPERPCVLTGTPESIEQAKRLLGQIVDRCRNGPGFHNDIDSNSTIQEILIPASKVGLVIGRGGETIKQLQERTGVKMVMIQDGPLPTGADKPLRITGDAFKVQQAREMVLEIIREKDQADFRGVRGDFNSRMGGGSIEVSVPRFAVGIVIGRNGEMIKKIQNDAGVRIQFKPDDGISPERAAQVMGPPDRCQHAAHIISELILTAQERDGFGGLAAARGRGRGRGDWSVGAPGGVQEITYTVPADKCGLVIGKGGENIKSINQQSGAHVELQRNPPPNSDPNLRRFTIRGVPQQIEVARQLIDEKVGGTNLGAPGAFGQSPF
In another assay the target is IGF2BP3(3-4) (Homo sapiens, UniProt O00425).
Chain of IGF2BP3(3-4) (O00425 387-579): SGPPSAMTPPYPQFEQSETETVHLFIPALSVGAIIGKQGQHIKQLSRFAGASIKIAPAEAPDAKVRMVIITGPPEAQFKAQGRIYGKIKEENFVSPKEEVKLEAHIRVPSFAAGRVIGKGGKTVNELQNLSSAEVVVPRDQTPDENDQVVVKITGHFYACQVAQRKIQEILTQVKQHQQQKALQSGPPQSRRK
For the next assay, the target named is T2, DGCR8 (Homo sapiens, UniProt Q8WYQ5).
T2 sequence: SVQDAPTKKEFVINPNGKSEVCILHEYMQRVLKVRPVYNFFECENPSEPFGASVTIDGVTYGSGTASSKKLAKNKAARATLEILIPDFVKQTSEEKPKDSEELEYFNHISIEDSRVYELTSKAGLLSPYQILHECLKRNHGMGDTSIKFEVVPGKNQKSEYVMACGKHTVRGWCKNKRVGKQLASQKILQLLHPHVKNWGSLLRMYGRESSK

In the next assay the target is T3, QKI (Homo sapiens, UniProt Q96PU8).
T3 sequence: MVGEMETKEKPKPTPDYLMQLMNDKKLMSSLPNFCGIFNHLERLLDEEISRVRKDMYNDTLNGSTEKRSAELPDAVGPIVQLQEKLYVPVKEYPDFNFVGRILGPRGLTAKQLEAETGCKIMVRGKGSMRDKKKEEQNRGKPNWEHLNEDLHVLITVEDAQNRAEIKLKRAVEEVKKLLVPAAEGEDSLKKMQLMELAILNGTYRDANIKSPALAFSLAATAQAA

For the sequence UGAGGUAGUAGGUUGUAUGGUU, the binding signal with ADARB2(2) came out at 59.45 ± 0.594 fluorescence intensity; with FBP3(1-4), 77.1 ± 5.85 fluorescence intensity; with IGF2BP3(3-4), 96.125 ± 0.0778 fluorescence intensity; in the assay with DGCR8 it was 110 ± 8.32 fluorescence intensity; with QKI, 33.2 ± 5.98 fluorescence intensity.

For UGAGGUAGUAGGUUGUGUGGUU, the binding signal is 85.94 ± 0.24 fluorescence intensity with ADARB2(2); 107 ± 3.19 fluorescence intensity with FBP3(1-4); 169 ± 5.85 fluorescence intensity with IGF2BP3(3-4); 212.8 ± 0.537 fluorescence intensity in the assay with DGCR8; 66.4 ± 1.27 fluorescence intensity in the assay with QKI.

Take CAGUGCAAUGAUGAAAGGGCAU: the binding signal turned out to be 32.5 ± 3.78 fluorescence intensity with ADARB2(2); 52.55 ± 0.495 fluorescence intensity with FBP3(1-4); 53.6 ± 2.39 fluorescence intensity with IGF2BP3(3-4); 102 ± 2.74 fluorescence intensity with DGCR8; 37.7 ± 8.53 fluorescence intensity in the assay with QKI.

On to UGAGGUAGUAGGUUGUAUAGUU, for which the binding signal in the assay with FBP3(1-4) was 38 ± 4.14 fluorescence intensity; with IGF2BP3(3-4) it was 29.1 ± 0.552 fluorescence intensity; with DGCR8, 38.6 ± 3.32 fluorescence intensity; with QKI, 20.4 ± 2.35 fluorescence intensity.

Take AGAGGUAGUAGGUUGCAUAGUU: the binding signal is 23.8 ± 11.5 fluorescence intensity with ADARB2(2); 63.6 ± 6.09 fluorescence intensity in the assay with FBP3(1-4); 64.5 ± 3.37 fluorescence intensity with IGF2BP3(3-4); 130 ± 1.15 fluorescence intensity with DGCR8; 33.1 ± 1.25 fluorescence intensity in the assay with QKI.

These data come from paper PMC11574364.
